According to PubChem BioAssay AID602197 (NMMLSC, 2012):
This is one part of the list. The source made the active and inactive calls. Cut-off read from the data, not from the text of the source: active = response above about 24%; inactive = the rest.

Assay: V-ATPase regulators in yeast, one dose – S. cerevisiae, pH-sensitive GFP, second cherry-pick, confirmation (AID 602197);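 note: plate controls were vehicle wells for no effect and positive control wells for full effect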
Conditions: S. cerevisiae pHLuorin cytosolic pH, V-ATPase proton transport; at 10 µM; active compounds read high

response, inactive:
CC1=NN(c2ccc(Cl)c(C(=O)O)c2)C(=O)/C1=C/c1ccc(-c2ccccc2[N+](=O)[O-])o1 1.31%
Cc1ccnc(SCC(=O)Nc2cccc(S(=O)(=O)N3CCOCC3)c2)n1 0.72%
COc1ccc(CCN2C(=O)N(c3ccc(OC)cc3)C(=O)C2CC(=O)Nc2ccc(OC)cc2)cc1 (centres undefined) -1%
COc1ccc(C(=O)N(Cc2ccccc2)c2ccc(C)cc2)cc1S(=O)(=O)N1CCOCC1 -6.57%
CCCCNc1ccc(C(=O)Nc2cccc(C)n2)cc1[N+](=O)[O-] 2.43%
Cc1cc(=O)[nH]c(N/N=C/c2c(C)nn(-c3ccccc3Cl)c2Cl)n1 -0.02%
Nc1ccc(C(=O)NCc2ccccc2)cc1 -2.67%
N#C/C(C(=O)N1CCOCC1)=C1/SC(Cc2ccc(F)cc2)C(=O)N1c1ccccc1 (centres undefined) 5.79%
O=C(COC(=O)c1ccccc1Br)Nc1nnc(-c2ccccc2)o1 3.01%
Cc1cc(OC(=O)c2ccccc2)c([N+](=O)[O-])c(=O)[nH]1 1.38%
CCOC(=O)COc1cc(O)c2c(=O)cc(-c3ccccc3)oc2c1 -3.04%
CCc1ccc(CNC(=O)CCc2nc(-c3cccs3)no2)cc1 2.27%
COC(=O)c1cc(Oc2ccc(S(=O)(=O)N3CCOCC3)cc2[N+](=O)[O-])cc(C(=O)OC)c1 0.18%
OCc1nc(CO)n(Cc2ccccc2)n1 -7.16%
CCOc1ccc(CCNC(=O)C2=C(C)C(=O)OC23CCC(C)CC3)cc1OCC (centres undefined) 5.21%
COc1ccc(/C=N/NC(=O)c2cccc(C(F)(F)F)c2)cc1 -3.87%
Cc1cc(=O)c2ccc(NC(=O)c3ccccc3)cc2[nH]1 -0.97%
COC(=O)COc1ccc2c(=O)c(Oc3ccccc3Br)coc2c1 -1.59%
O=S(=O)(c1ccc(-c2ccno2)s1)N1CCCCC1 -6.9%
O=C(NCC1CCCCC1)c1cc(S(=O)(=O)N2CCCCC2)ccc1N1CCOCC1 -0.11%
O=C(C1=C[C@H](C2CC2)C[C@H](OCc2ccc(CO)cc2)O1)N1CCN(Cc2ccccc2)CC1 1.94%
CCOC(=O)N1CCN(CC(=O)n2c(C)c(C)c3ccccc32)CC1 1.66%

response, active:
CC1=NOC(=O)/C1=C\c1ccccc1 30.5%
COc1ccc2nc(N3CCN(C(=O)c4ccc([N+](=O)[O-])o4)CC3)sc2c1 36%
